Source: PubChem BioAssay (NCATS)
Where “and” joins values, the source holds several entries; their conditions need not be identical. Identical values can stand only once. Records with an inconclusive call do not appear. Calls of active or inactive are those of the source. Calls come from the whole dose curve; as a rule, active = well fitted curve in the direction sought with a large enough effect; inconclusive = small, poorly fitted or top-dose-only effect, or another doubt; inactive = no such curve, though single readings can be large; an effect the other way counts as inactive or inconclusive. Non-standard residues stand in square brackets, D forms with d. Residues, ends and D or L forms follow the SMILES beside them. *: point of attachment. Sta = CC(C)C[C@H](N)[C@@H](O)CC(=O)O; Isovaleryl = CC(C)CC(=O)*

Experiments:
[1] = qHTS of pediatric cancer cell lines to identify multiple opportunities for drug repurposing: Primary screen for Rh18 cells (AID 1347102); note: nearly all actives have a fitted effect of over 65% in size
How it was run: (§1)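 Viability after 48 h compound treatment at 37C, 500-1,000 cells/well, read as ATP luminescence with CellTiter-Glo. Primary screens used 11-point (MIPE, 0.78 nM-46 µM) or 8-point (NPC, 0.59 nM-46 µM) final concentrations; follow-up screens used 11-point dilutions.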

[2] = qHTS of pediatric cancer cell lines to identify multiple opportunities for drug repurposing: Primary screen for OHS-50 cells (AID 1347103); note: nearly all actives have a fitted effect of over 40% in size
How it was run: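 Cells (500-1,000/well) rested 5 h, then received compounds for 48 h; metabolically active cells were measured by CellTiter-Glo luminescence. Final concentrations spanned up to 46 µM (MIPE, 11-point) or 0.59 nM-46 µM (NPC, 8-point) in primary screens, 11-point in follow-ups.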

[3] = qHTS of pediatric cancer cell lines to identify multiple opportunities for drug repurposing: Primary screen for RD cells (AID 1347104); note: nearly all actives have a fitted effect of over 55% in size
How it was run: (§2)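 Phenotypic viability qHTS, 48 h compound exposure, CellTiter-Glo luminescence read-out; multi-concentration dosing so that potency and efficacy derive directly from the primary screen's curves.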

[4] = qHTS of pediatric cancer cell lines to identify multiple opportunities for drug repurposing: Primary screen for MG 63 (6-TG R) cells (AID 1347105); note: nearly all actives have a fitted effect of over 50% in size
How it was run: as §2

[5] = qHTS of pediatric cancer cell lines to identify multiple opportunities for drug repurposing: Primary screen for control Hh wild type fibroblast cells (AID 1347106); note: nearly all actives have a fitted effect of over 55% in size
How it was run: as §1

[6] = qHTS of pediatric cancer cell lines to identify multiple opportunities for drug repurposing: Primary screen for Rh41 cells (AID 1347108); note: nearly all actives have a fitted effect of over 70% in size
How it was run: as §2

[7] = qHTS of pediatric cancer cell lines to identify multiple opportunities for drug repurposing: Primary screen for Rh30 cells (AID 1347107); note: nearly all actives have a fitted effect of over 75% in size
How it was run: as §1

[8] = qHTS of pediatric cancer cell lines to identify multiple opportunities for drug repurposing: Confirmatory screen for NB1643 cells (AID 1347109); note: nearly all actives have a fitted effect of over 45% in size
How it was run: as §1

[9] = qHTS of pediatric cancer cell lines to identify multiple opportunities for drug repurposing: Confirmatory screen for A673 cells (AID 1347110);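 note: cells exposed to compound for 48 h before the viability read; nearly all actives have a fitted effect of over 65% in size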
How it was run: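 A673 cells seeded at 500-1,000 cells/well, rested 5 h, then dosed; primary MIPE 11-point (0.78 nM to 46 µM), NPC (0.59 nM to 46 µM); confirmatory 11-point. CellTiter-Glo luminescence after 48 h.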

[10] = qHTS of pediatric cancer cell lines to identify multiple opportunities for drug repurposing: Confirmatory screen for BT-12 cells (AID 1347112); note: nearly all actives have a fitted effect of over 55% in size
How it was run: as §1

Measured: Potency
Potency is the fitted concentration of half-maximal effect.

Cc1nc(-c2ccc(OCC(C)C)c(C#N)c2)sc1C(=O)O
inactive: [1] | [2] | [3] | [4] | [5] | [6]

N[C@@H](Cc1cc(I)c(Oc2cc(I)c(O)c(I)c2)c(I)c1)C(=O)O
not listed: [8] | [9] | [10]
inactive: all other assays above

O=C1CCc2ccc(OCCCCN3CCN(c4cccc(Cl)c4Cl)CC3)cc2N1
active: [2] 6.92 µM and 24.3 µM
not listed: [8] | [9] | [10]
inactive: all other assays above

O=C(CS(=O)Cc1ccco1)NCC=CCOc1cc(CN2CCCCC2)ccn1 (stereo unspecified)
inactive: [1] | [2] | [3] | [4] | [5] | [6]

CN(C)[C@@H](CCOc1cccc2ccccc12)c1ccccc1
inactive: [1] | [4] | [5] | [7] | [6]
active: [2] 15.5 µM and 21.7 µM | [3] 33.2 µM

CCOC(=O)c1c(C)n(C)c2ccc(O)cc12
not listed: [8] | [9] | [10]
inactive: all other assays above

CC1(C)NC(=O)N(c2ccc([N+](=O)[O-])c(C(F)(F)F)c2)C1=O
not listed: [8] | [9] | [10]
inactive: all other assays above

Cc1cccc(C#Cc2ccccc2)n1
inactive: [1]

CC(C)(S)[C@@H](N)C(=O)O
not listed: [8] | [9] | [10]
inactive: all other assays above

O=C(NCCO[N+](=O)[O-])c1cccnc1
not listed: [8] | [9] | [10]
inactive: all other assays above

O=C(O)c1cn(-c2ccc(F)cc2)c2cc(N3CCNCC3)c(F)cc2c1=O
not listed: [8] | [9] | [10]
inactive: all other assays above

Nc1ccc(S(N)(=O)=O)cc1
not listed: [8] | [9] | [10]
inactive: all other assays above

O=C(O)CCNC(=O)c1ccc(N=Nc2ccc(O)c(C(=O)O)c2)cc1
not listed: [8] | [9] | [10]
inactive: all other assays above

CCC[C@@H]1C[C@@H](C(=O)N[C@@H]([C@H]2O[C@H](SC)[C@H](O)[C@@H](O)[C@H]2O)[C@@H](C)O)N(C)C1
not listed: [8] | [9] | [10]
inactive: all other assays above

COc1cc2nc(N3CCN(C(=O)C4CCCO4)CC3)nc(N)c2cc1OC (stereo unspecified)
not listed: [8] | [9] | [10]
inactive: all other assays above

CN1C(C(=O)Nc2ccccn2)=C(O)c2sccc2S1(=O)=O
not listed: [8] | [9] | [10]
inactive: all other assays above

Cc1cc2c(s1)Nc1ccccc1N=C2N1CCN(C)CC1
not listed: [8] | [9] | [10]
inactive: all other assays above

Cc1ccc(C)c(OCCCC(C)(C)C(=O)O)c1
not listed: [8] | [9] | [10]
inactive: all other assays above

N=C(N)c1ccc2cc(OC(=O)c3ccc(N=C(N)N)cc3)ccc2c1
not listed: [8] | [9] | [10]
inactive: all other assays above

N=C(N=C(N)N)N1CCOCC1
not listed: [8] | [9] | [10]
inactive: all other assays above

C[C@H](Cn1cnc2c(N)ncnc21)OCP(=O)(O)O
not listed: [8] | [9] | [10]
inactive: all other assays above

CC1=C(C)C(=O)C(C(CCCCCC(=O)O)c2ccccc2)=C(C)C1=O (stereo unspecified)
inactive: [1] | [2] | [3] | [4] | [5] | [6]

CN(C)CCCC1(c2ccc(F)cc2)OCc2cc(C#N)ccc21 (stereo unspecified)
inactive: [1] | [2] | [4] | [5] | [7]
active: [3] 29.6 µM

COc1ccc(C2(C#N)CCC(C(=O)O)CC2)cc1OC1CCCC1 (stereo unspecified)
inactive: [1] | [2] | [3] | [4] | [5] | [6]

O=C(O)c1cc(=O)c2c(OCC(O)COc3cccc4oc(C(=O)O)cc(=O)c34)cccc2o1
not listed: [8] | [9] | [10]
inactive: all other assays above

CC(C)C[C@H](NC(=O)[C@H](Cc1ccccc1)NC(=O)c1cnccn1)B(O)O
active: [1] 0.0296 µM | [2] 0.0871 µM | [3] 0.0531 µM | [4] 23.5 nM | [5] 0.0743 µM | [7] 0.0935 µM | [6] 0.0296 µM | [8] 0.0369 µM | [9] 0.0465 µM | [10] 0.0465 µM

CC(S)C(=O)NCC(=O)O (stereo unspecified)
not listed: [9]
inactive: all other assays above

c1cnc2cc3c(cc2n1)C1CNCC3C1
inactive: all assays above

CNC[C@H](O)c1ccc(O)c(O)c1
not listed: [8] | [9] | [10]
inactive: all other assays above

Cc1cc(=O)c2c(O)c3c(O)cc(=O)c4c3c3c(cc(O)c1c23)C(C)(C)C=4O
active: [2] 1.51 µM and 2.43 µM | [3] 2.06 µM and 3.72 µM | [4] 920 nM and 4.69 µM | [6] 18.7 µM
inactive: [1] | [5]

COc1cc2c(cc1OC)C1CC(=O)C(CC(C)C)CN1CC2 (stereo unspecified)
inactive: [1] | [2] | [3] | [4] | [5] | [6]

CC(C)CC(=O)N[C@H](C(=O)N[C@H](C(=O)N[C@@H](CC(C)C)[C@@H](O)CC(=O)N[C@@H](C)C(=O)N[C@@H](CC(C)C)[C@@H](O)CC(=O)O)C(C)C)C(C)C (Isovaleryl-VV[Sta]A[Sta]-OH)
active: [8] 16.5 µM | [9] 1.47 µM
not listed: [10]
inactive: all other assays above

C[C@@H](N)C1CCC(C(=O)Nc2ccncc2)CC1 (stereo partly specified)
not listed: [8] | [9] | [10]
inactive: all other assays above

O=C(O)c1cccnc1Nc1cccc(C(F)(F)F)c1
inactive: [1] | [2] | [3] | [4] | [5] | [6]

Cc1nc2n(c(=O)c1CCN1CCC(c3noc4cc(F)ccc34)CC1)CCCC2
inactive: [1] | [2] | [3] | [4] | [5] | [6]

CCC1=C(C)CN(C(=O)NCCc2ccc(S(=O)(=O)NC(=O)NC3CCC(C)CC3)cc2)C1=O (stereo unspecified)
not listed: [8] | [9] | [10]
inactive: all other assays above

Nc1cccc2c1CN(C1CCC(=O)NC1=O)C2=O (stereo unspecified)
not listed: [8] | [9] | [10]
inactive: all other assays above

CCOc1cc(CC(=O)N[C@@H](CC(C)C)c2ccccc2N2CCCCC2)ccc1C(=O)O
not listed: [9]
inactive: all other assays above

O=Nc1c(-c2c(O)[nH]c3cc(Br)ccc23)[nH]c2ccccc12
active: [1] 18.7 µM | [2] 19.3 µM | [3] 16.6 µM | [4] 18700 nM | [7] 18.7 µM | [6] 14.8 µM
inactive: [5]

C=C(c1ccc(C(=O)O)cc1)c1cc2c(cc1C)C(C)(C)CCC2(C)C
active: [2] 3.89 µM
not listed: [5] | [7]
inactive: all other assays above

CS(=O)(=O)OCCCCOS(C)(=O)=O
active: [9] 16.5 µM
not listed: [5] | [7]
inactive: all other assays above

CCOC(=O)C1=C[C@@H](OC(CC)CC)[C@H](NC(C)=O)[C@@H](N)C1
inactive: [1] | [2] | [3] | [4] | [5] | [6]

NS(=O)(=O)c1cc(C(=O)O)c(NCc2ccco2)cc1Cl
inactive: [1] | [2] | [3] | [4] | [7] | [6]

COc1ccccc1N1CCN(CCN(C(=O)C2CCCCC2)c2ccccn2)CC1
inactive: [1] | [2] | [3] | [5] | [7] | [6]

NC(=NCc1ccccc1)NC(=O)c1nc(Cl)c(N)nc1N
inactive: [1] | [2] | [5]
active: [3] 26.4 µM

Clc1ccc2c(N3CCN(CCCN4CCN(c5ccnc6cc(Cl)ccc56)CC4)CC3)ccnc2c1
inactive: [1] | [2] | [3] | [5] | [6]

CCCc1cc(=O)[nH]c(=S)[nH]1
inactive: [1] | [2] | [3] | [5] | [7] | [6]

CC1=C(C(=O)O)N2C(=O)[C@@H](NC(=O)[C@H](N)C3=CCC=CC3)[C@H]2SC1
inactive: [1] | [2] | [3] | [4] | [7] | [6]

O=P(O)(O)C(O)(Cn1ccnc1)P(=O)(O)O
inactive: [1] | [2] | [3] | [4] | [5] | [6]
